This is an account of results in PubChem BioAssay (NCI).

Holding throughout (assay): NCI-60 one-dose screen, 48 h (100 = growth as untreated, 0 = no growth, -100 = all killed)
Common to all, as to conditions: 10 µM unless noted

In assay [1] the test system is NCI-H23 lung.
Assay [2] has as its system NCI-H226 lung.
The subject of assay [3] is NCI-H322M lung.
Assay [4] relates to HOP-62 NSCLC.
The subject of assay [5] is NCI-H460 lung.
Assay [6] has as its system NCI-H522 lung.
The test system of assay [7] is A549/ATCC NSCLC.
For assay [8], the system named is 786-0 renal.
Assay [9] concerns COLO 205 colon.
Assay [10] relates to DU-145 prostate.
Assay [11] deals with K-562 leukemia.
The subject of assay [12] is MALME-3M melanoma.
The subject of assay [13] is MDA-MB-231 breast.
Assay [14] relates to RXF 393 renal.
The test system of assay [15] is SF-268 CNS.
Assay [16] concerns SF-295 CNS.
The subject of assay [17] is SF-539 CNS.
Assay [18] relates to UACC-257 melanoma.
Assay [19] relates to M14 melanoma.
The test system of assay [20] is HOP-92 NSCLC.

Values joined by “and” are separate entries in the source; they are usually repeats but may differ in a detail not shown here. Equal values may be shown once. This is part of a sample that, as a whole, favours compounds with a hit. Of some 83,000 tested, about 20% had one in any assay.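 How to read the values: 0–100, growth inhibition (40 = 60% inhibited); 0, no net growth; -100 to 0, cell death (-40 = 40% of starting cells died; -100 = all dead).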 Active and inactive are the calls of the source. Rule for the calls: active = growth percent below 10; inactive = the rest.

On to `CCN(CC)CCCC(CNc1ccnc2cc(Cl)ccc12)c1ccc(Cl)cc1` (configuration not stated), for which the growth was 48.9% (inactive) and 54.3% (inactive) in [1]; 4.19% (active) and 25.2% (inactive) in [2]; -33.5% (active) and 46.5% (inactive) in [3]; 4.57% (active) and 88.8% (inactive) in assay [4]; 24.3% (inactive) and -63.6% (active) in assay [5]; -49.4% (active) and -59.6% (active) in assay [6]. Moreover, the growth in assay [7] is 4.3% (active) and 61.4% (inactive); in [8], -83.4% (active) and -97.3% (active); in assay [9] it was -61.9% (active) and -85.6% (active); in assay [10], 34.5% (inactive) and 29.6% (inactive); in [11], -69% (active) and -71% (active); in assay [12] it was -91.3% (active) and -77.4% (active). Besides, the growth is -58.2% (active) and 38.7% (inactive) in assay [13]; -64.7% (active) and 22.7% (inactive) in [14]; -19.4% (active) and -34.3% (active) in assay [15]; -69.7% (active) and -71.8% (active) in assay [16]; -87.6% (active) and -92.2% (active) in assay [17]; -67.8% (active) and -86.2% (active) in [18]. In addition, the growth in assay [19] was -84.7% (active) and -71.4% (active).
Consider `c1ccc(NCc2ccc3c(c2)OCO3)cc1`, for which the growth was 100% (inactive) and 105% (inactive) in assay [1]; 103% (inactive) and 97.9% (inactive) in assay [2]; 114% (inactive) and 99.2% (inactive) in [3]; 93.7% (inactive) and 101% (inactive) in [4]; 105% (inactive) and 99.4% (inactive) in [5]; 91.1% (inactive) and 95.6% (inactive) in assay [6]. Moreover, the growth is 103% (inactive) and 95.3% (inactive) in [7]; 102% (inactive) and 96.8% (inactive) in [8]; 113% (inactive) and 102% (inactive) in assay [9]; 111% (inactive) and 108% (inactive) in assay [10]; 105% (inactive) and 98.7% (inactive) in assay [11]; 106% (inactive) and 119% (inactive) in assay [12]. For the same molecule, the growth was 100% (inactive) and 106% (inactive) in assay [13]; 104% (inactive) and 95.2% (inactive) in [14]; 99.1% (inactive) and 99.4% (inactive) in assay [15]; 105% (inactive) in assay [16]; 102% (inactive) and 91.4% (inactive) in assay [17]; 101% (inactive) and 97.5% (inactive) in assay [18]. Further, the growth in assay [19] is 101% (inactive).
On to `CCCCCCCCCCCCCCCc1cc(O)ccc1N`, for which the growth is 90.5% (inactive) and 89.6% (inactive) in [1]; 33.9% (inactive) and 99.6% (inactive) in [2]; 102% (inactive) and 84.1% (inactive) in assay [3]; 103% (inactive) and 110% (inactive) in assay [4]; 109% (inactive) and 102% (inactive) in assay [5]; 105% (inactive) in [20]. The growth in assay [6] was -22.4% (active) and -23.6% (active); in assay [8], 77.6% (inactive) and 21.1% (inactive); in assay [9], 107% (inactive) and 114% (inactive); in assay [10], 96.6% (inactive) and 107% (inactive); in [11] it was 55.8% (inactive); in assay [12], 106% (inactive) and 78.2% (inactive). Further, the growth in assay [13] was 59.4% (inactive) and 71.5% (inactive); in [14], 94.7% (inactive); in [15], 77% (inactive) and 36.7% (inactive); in assay [16], 41.3% (inactive) and 49.7% (inactive); in assay [17], -40.5% (active) and -83.9% (active); in assay [18], 87.4% (inactive) and 71.4% (inactive). For the same molecule, the growth in [19] is 101% (inactive) and 105% (inactive).
